{"source": "PubChem BioAssay AID2762", "about": "(National Center for Advancing Translational Sciences (NCATS), 2010)", "note": "Inconclusive results are not listed. Calls of active or inactive are those of the source. Calls follow the shape of the dose curve; as a rule, active = well fitted inhibition curve with a large enough effect; inconclusive = small, poorly fitted or top-dose-only effect, or effect the other way; inactive = no such curve, though single readings can be large or run the other way.", "data": [{"target": "Nuclear receptor ROR-gamma (Mus musculus) (UniProt P51450)", "sequence (P51450 whole entry, looked up, the tested form may be a part)": "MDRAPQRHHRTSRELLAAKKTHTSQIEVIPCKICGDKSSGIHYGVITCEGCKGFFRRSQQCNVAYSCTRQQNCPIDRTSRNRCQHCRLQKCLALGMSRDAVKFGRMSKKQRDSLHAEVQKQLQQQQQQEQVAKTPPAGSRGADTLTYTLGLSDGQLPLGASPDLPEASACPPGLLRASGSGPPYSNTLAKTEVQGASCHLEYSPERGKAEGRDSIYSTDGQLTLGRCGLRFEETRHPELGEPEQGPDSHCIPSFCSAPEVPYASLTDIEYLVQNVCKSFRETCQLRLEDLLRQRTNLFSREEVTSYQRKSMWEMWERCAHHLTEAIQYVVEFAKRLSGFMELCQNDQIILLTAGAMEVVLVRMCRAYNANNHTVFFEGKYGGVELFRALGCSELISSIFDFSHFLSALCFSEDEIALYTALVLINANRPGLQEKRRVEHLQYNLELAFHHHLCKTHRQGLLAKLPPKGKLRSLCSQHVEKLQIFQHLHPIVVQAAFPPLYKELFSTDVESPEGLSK", "test": "Concentration response confirmation assay for inhibitors of ROR gamma transcriptional activity", "conditions": "Drosophila S2 Gal4-RORgamma UAS-luciferase, 20 h; series mostly up to 46.1 µM", "description": "NIH Molecular Libraries Probe Production Network [MLPCN] NIH Chemical Genomics Center [NCGC] MLPCN Grant: R03 DA026211-01 Assay Provider: Dan Littman, New York University Assay Overview: The retinoic acid-related orphan receptor (ROR) gamma is a transcription factor that has a central role in the differentiation of Th17 cells, a subset of T helper cells that secrete the inflammatory cytokines IL-17, IL-17F, and IL-22. Th17 cells have been implicated in graft versus host disease, autoimmune disease and asthma. ROR gamma is induced in naive T helper cells in the presence of TGF-beta combined with IL-6, IL-21, or IL-23, and thereafter directs the expression of the Th17 lineage cytokines. To study the mechanism of action of ROR gamma, an insect cell-based assay was screened. This Drosophila Schneider cell line was stably transfected with two vectors: a gene expressing a fusion of the Gal4 DNA binding domain and ROR gamma transactivation domain under the control of the metallothionine promoter and a Photinus luciferase reporter regulated by the Gal4 binding site enhancer, UAS. […] Small molecule inhibitors of ROR gamma activity are detected by a decrease in luciferase reporter activity.\nAssay Protocol Summary: For screening, 600 cells in 4 uL/well were dispensed into white solid 1536-well plates (Grenier) using a solenoid-based dispenser. Following transfer of 23 nL compound or DMSO vehicle by a pin tool, the plates were incubated 1 hr at ambient temperature, and 1 uL/well copper sulfate (700 uM final concentration) was added. The plates were centrifuged 15 s at 1000 RPM and incubated 20 hr at ambient temperature. After addition of 1.5 uL Photinus luciferase detection reagent, the plates were incubated 10 min at ambient temperature and then read by an ViewLux (Perkin Elmer) to detect luminescence. Keywords: NIH Roadmap, MLPCN, MLI, MLSMR, qHTS, NCGC, qHTS, nuclear hormone receptor, retinoic acid-related orphan receptor, ROR gamma", "values": [{"smiles": "Cn1ncnc2c(=O)n(C)c(=O)nc1-2", "Potency": "0.996 µM (active)"}, {"smiles": "Cc1nc2ccccc2c(=O)n1-c1cc([N+](=O)[O-])cc([N+](=O)[O-])c1", "Potency": "inactive"}, {"smiles": "O=C(Nc1ncc(Cc2ccccc2)s1)C1=NCCN1", "Potency": "9.96 µM (active)"}]}]}
